Reference: the supplement of paper PMC12024424
Where a name gives a salt, the structure may show the parent alone.

What follows are molecules tested on Staphylococcus aureus Sa2 (MRSA, cystic fibrosis isolate) (assay: growth reduction vs untreated control (viable cell count); higher = stronger antibacterial activity; extreme values may be limits of the assay). Settings: 0.1 mM; 24 h.
Experimental: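 Single-dose screen of the MedChem Express Drug Repurposing Library (0.1 mM, 1% DMSO) against planktonic MRSA S. aureus Sa2 (CF isolate) in TSB in 96-well plates, 37 °C aerobic, 24 h. Assays were run in triplicate and repeated twice.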

Compound | growth reduction [%]
COCCNCc1ccc(-c2cc3nccc(Oc4ccc(NC(=O)C5(C(=O)Nc6ccc(F)cc6)CC5)cc4F)c3s2)nc1 [Sitravatinib] | 100
CC(C)(C)c1ccc(C(O)CCCN2CCC(C(O)(c3ccccc3)c3ccccc3)CC2)cc1 (configuration not stated) [Terfenadine] | 100
CO[C@@H](Cc1ccc(OCCc2nc(-c3ccccc3)oc2C)c2ccsc12)C(=O)O [Aleglitazar] | 90
O=C(NCc1c(F)cc(F)cc1F)c1cn2c(c(O)c1=O)C(=O)N1[C@H]3CC[C@H](C3)O[C@@H]1C2 [Bictegravir] | 100
C#C[C@]1(O)CC[C@H]2[C@@H]3CCC4=CCCC[C@@H]4[C@H]3C(=C)C[C@@]21CC [Desogestrel] | 100
O=C(O)Cc1cc(I)c(Oc2ccc(O)c(I)c2)c(I)c1 [Tiratricol] | 100
C[C@H](Nc1cc(-c2cnn(C)c2)cc(Nc2cnccn2)n1)c1ccc(F)cc1 [Ilginatinib (maleate)] | 95
O=C(O)c1ccc2c(c1)CCCC(c1ccc(Cl)cc1Cl)=C2c1ccc(O[C@H]2CCN(CCCF)C2)cc1 | 100
OCCN1CCN(CCCN2c3ccccc3Sc3ccc(Cl)cc32)CC1 [Perphenazine] | 100
CC(=O)Oc1ccccc1C(=O)Nc1ncc([N+](=O)[O-])s1 [Nitazoxanide] | 100
CC(C)(C)NC(=O)N[C@H](C(=O)N1C[C@H]2[C@@H]([C@H]1C(=O)NC(CC1CCC1)C(=O)C(N)=O)C2(C)C)C(C)(C)C (some centres not stated) [Boceprevir] | 92
CCCCCCCCc1ccc(CCC(N)(CO)CO)cc1 [Fingolimod (hydrochloride)] | 100
O=c1[nH]cc(F)c(=O)[nH]1 [5-Fluorouracil] | 100
CC(C)(C)c1nc(-c2cccc(NS(=O)(=O)c3c(F)cccc3F)c2F)c(-c2ccnc(N)n2)s1 [Dabrafenib (Mesylate)] | 90
CC(C)OC(=O)CCC/C=C\C[C@@H]1[C@@H](/C=C/[C@@H](O)COc2cccc(C(F)(F)F)c2)[C@H](O)C[C@@H]1O [Travoprost] | 100
COc1cccc2c1C(=O)c1c(O)c3c(c(O)c1C2=O)C[C@@](O)(C(=O)CO)C[C@@H]3O[C@H]1C[C@H](N)[C@@H](O)[C@H](C)O1 [Epirubicin (hydrochloride)] | 100
Cn1cc(-c2ccncc2)c(-c2ccc(OCc3ccc4ccccc4n3)cc2)n1 [Mardepodect] | 93
COc1cc2c(Nc3ccc(Cl)c(Cl)c3F)ncnc2cc1OC[C@@H]1C[C@@H]2CN(C)C[C@@H]2C1 [Tesevatinib] | 100
CC(C)Nc1nc2cc(Cl)c(Cl)cc2n1[C@H]1O[C@@H](CO)[C@H](O)[C@@H]1O [Maribavir] | 94

Compound | growth reduction [%]
O=C(c1ccc(OCCN2CCCCC2)cc1)c1c(-c2ccc(O)cc2)sc2cc(O)ccc12 [Raloxifene (hydrochloride)] | 93
CC(O)c1cc(C(=O)N[C@@H](C)Cn2ccc(-c3ccc(C#N)c(Cl)c3)n2)n[nH]1 (some centres not stated) [Darolutamide] | 100
CCOc1nc2cccc(C(=O)OC(C)OC(=O)OC3CCCCC3)c2n1Cc1ccc(-c2ccccc2-c2nn[nH]n2)cc1 (configuration not stated) [Candesartan Cilexetil] | 100
CC1(S(=O)(=O)O)CC(=O)c2ccccc2C1=O (configuration not stated) [Menadione bisulfite (sodium)] | 100
COc1cc(NCc2ccc3nc(N)nc(N)c3c2C)cc(OC)c1OC [Trimetrexate] | 100
C[C@H]1CNCCCN1S(=O)(=O)c1cccc2cncc(F)c12 [Ripasudil] | 100
CC(C)COc1ccc(CNC(=O)N(Cc2ccc(F)cc2)C2CCN(C)CC2)cc1 [Pimavanserin tartrate] | 100
CNC(=O)c1cc(Oc2ccc(NC(=O)Nc3ccc(Cl)c(C(F)(F)F)c3)c(F)c2)ccn1 [Regorafenib (monohydrate)] | 98
O=C(NCc1ccc(Oc2ccccc2)cc1)c1nc(-c2cc(Br)c(O)c(Br)c2)no1 | 100
CC(=C(CCOC(=O)C(C)C)SSC(CCOC(=O)C(C)C)=C(C)N(C=O)Cc1cnc(C)nc1N)N(C=O)Cc1cnc(C)nc1N (stereo in doubt) [Sulbutiamine] | 97
Cc1c(Cl)c(C)[n+]([O-])c(Cl)c1-c1noc(-c2cc(O)c(O)c([N+](=O)[O-])c2)n1 [Opicapone] | 100
COc1ccc(NS(=O)(=O)c2c(F)c(F)c(F)c(F)c2F)cc1F [Batabulin] | 98
CCc1nc(-c2cccc(C)c2)c(-c2ccnc(NC(=O)c3ccccc3)c2)s1 | 100
CN[C@H]1CC[C@@H](c2ccc(Cl)c(Cl)c2)c2ccccc21 [Sertraline (hydrochloride)] | 100
CCCCCCCCCCCC[N+](C)(C)CCOc1ccccc1 [Domiphen (bromide)] | 100
CCOC(=O)N1CCC(=C2c3ccc(Cl)cc3CCc3cccnc32)CC1 [Loratadine] | 100
CC(C)N(CCCCOCC(=O)NS(C)(=O)=O)c1cnc(-c2ccccc2)c(-c2ccccc2)n1 [Selexipag] | 100
CNC(=O)c1cc(Oc2ccc(NC(=O)Nc3ccc(Cl)c(C(F)(F)F)c3)cc2)ccn1 [Sorafenib] | 100
